# An excerpt weighted towards active compounds, which were near 11% of everything screened.
# PNC assembly inh: inhibitors of perinucleolar compartment assembly | PC3M PTB-GFP, PNC prevalence imaging, 16 h; hits give low values | activity change (PNC), negative = inhibition, % at 10 µM | actives 3.1% (n = 140,000) | AID 2417;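 active = readout at or below -70, meaning at least 70% loss of cells showing the perinucleolar compartment, a nuclear body marking cancer cells; inconclusive = readout between -30 and a set limit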;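 note: plate controls were DMSO wells for no effect and camptothecin positive control wells for full effect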
#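 Compounds are pinned in duplicate onto adhered PC3M cells stably expressing GFP-tagged PTB and incubated 16 h at 37 C. Cells are then fixed, nuclei stained with Hoechst, and PNC-positive cells counted.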
# HPGD block: blocks human HPGD enzyme activity; P15428; purified HPGD, NADH fluorescence kinetic, PGE2 substrate; Potency, µM, for inactives: at the top dose activity change, negative = inhibition, usual class: inhibitors; actives 4.3% (n = 150,000); note: potency is the fitted concentration of half-maximal effect
# Target sequence (P15428 whole entry, looked up): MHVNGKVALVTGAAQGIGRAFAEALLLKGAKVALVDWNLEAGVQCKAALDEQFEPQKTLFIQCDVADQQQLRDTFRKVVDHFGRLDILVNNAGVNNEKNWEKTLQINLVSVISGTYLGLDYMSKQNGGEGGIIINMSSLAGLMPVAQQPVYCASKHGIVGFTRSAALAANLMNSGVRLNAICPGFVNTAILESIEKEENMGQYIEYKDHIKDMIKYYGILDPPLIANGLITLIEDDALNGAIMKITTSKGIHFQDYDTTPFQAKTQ
#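 20 nM HPGD preincubated 15 min at room temperature with compound in 50 mM Tris-HCl pH 8, 0.01% Tween 20. Started with 1 mM NAD+ and 30 uM prostaglandin E2; NADH fluorescence (360/450 nm) read 5 times over 30-s intervals, last minus first.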
# ALDH1A1 block: inhibitors of human aldehyde dehydrogenase 1A1; P00352; Purified ALDH1A1, NADH fluorescence, propionaldehyde substrate; Potency, µM (highest dose often 75.3 µM), for the others: at the top dose activity, negative = inhibition, hits mostly inhibitors; actives 7.3% (n = 220,000); AID 1030;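 note: potency is the fitted concentration of half-maximal effect; plate controls were no enzyme wells and a reference inhibitor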
# * hit, by the source's call; ? = inconclusive; . = not tested or not shown; ! = not confirmed by another sample. Unless noted, calls come from the whole dose curve; as a rule, active = well fitted inhibition curve with a large enough effect (not every such curve was filed as active); inconclusive = small, poorly fitted or top-dose-only effect, or another doubt; inactive = no such curve, though single readings can be large or run the other way. Unless noted, % is set by controls: 0 for no effect and ±100 for the full control effect.
SMILES,PNC assembly inh,HPGD block,ALDH1A1 block
CCOc1ccc(NC(=S)NNc2ccnc3cc(Cl)ccc23)cc1,.,.,3.2µM*
Cc1[nH][nH]c(=O)c1C=NCc1cccs1,.,.,3%
O=C(CSc1nnc(-c2ccccc2)c(-c2ccccc2)n1)N1CCOCC1,40,-28%,6%
CCN(CC)S(=O)(=O)c1ccc(NC(=O)C2CCCN(C(=O)c3ccc(Cl)cc3)C2)cc1 (stereo not drawn),43,-10%,?
COc1cccc2c(=O)n(CC(=O)N3CCCc4ccccc43)ccc12,17,-10%,10µM*
S=c1[nH]nc(CNc2ccc(Cl)cc2)n1Cc1ccccc1,.,.,11%
Cc1c(/C=N\NC(=O)C2COc3ccccc3O2)c2ccccc2n1C (stereo not drawn),-111*,-24%,?
Nc1nc(CSc2nc3ccccc3s2)nc(N2CCOCC2)n1,.,.,-9%
O=C(Cn1cc(C(F)(F)F)cc(Cl)c1=O)Nc1cc(S(=O)(=O)N2CCOCC2)ccc1Cl,26,.,-2%
COc1ccccc1N1CCN(C(c2cc3ccc(C)cc3[nH]c2=O)c2nnnn2C2CCCC2)CC1 (stereo not drawn),?,-15%,25µM*
O=c1cc(-c2ccc(O)c(O)c2)oc2ccccc12,.,7.1µM*,25µM*
COc1ccc(OC)c(Nc2ccc(C(=O)O)cc2[N+](=O)[O-])c1,9,16µM*,6%
O=C(N/N=C/c1ccc(N2CCOCC2)o1)c1cccc(C(F)(F)F)c1,-100*,?,?
CCCc1cc(C(=O)N2CCN(c3ccccc3C)CC2)cs1,?,-15%,-4%
Nc1nc2c(c(=O)[nH]1)N(C=O)C(CNc1ccc(C(=O)NC(CCC(=O)O)C(=O)O)cc1)CN2 (stereo not drawn),.,-13%,0%
Cc1ccc(/C=N/Nc2nc3ccccc3s2)o1,48,-14%,4%
CC(C)(C)NS(=O)(=O)c1ccc(CCC(=O)NCc2cccnc2)cc1,?,-8%,?
CC(O)Cn1c(=O)c2c(nc(Br)n2Cc2ccccc2)n(C)c1=O (stereo not drawn),-119*,-8%,6%
O=C(Nc1nc2c(cc3c4c(cccc42)CC3)s1)c1ccccc1Cl,34,?,?
C=CCOc1c(Br)cc(CNn2nnnc2N)cc1OC,23,0%,-2%
COC(=O)c1ccccc1NC(=O)Oc1ccc(C(C)C)cc1,39,-12%,?
CN1CCN(NC(=O)c2cc([N+](=O)[O-])cc([N+](=O)[O-])c2)CC1,10,-11%,0%
O=S(=O)(Nc1ccc(Cc2ccncc2)cc1)N1CCCC1,?,25µM*,3%
Cc1cccc(N(CC(=O)N2CCCC2)S(=O)(=O)c2ccccc2)c1C,17,-13%,-2%
Cc1cccc(N(CC(=O)NCc2ccccc2)C(=O)Cn2nnc(-c3ccc(C)o3)n2)c1,-84*,-7%,-3%
SMILES,PNC assembly inh,HPGD block,ALDH1A1 block
COc1ccccc1CNC(=O)c1cccc2c1C(=O)N(Cc1cccnc1)C2,.,.,-6%
CCn1c(SCc2nc3sc(C(=O)O)c(C)c3c(=O)[nH]2)nc2ccccc21,54,16µM*,?
Cc1ccc(/C=N/NC(=O)CSc2nnc(-c3ccccc3)n2-c2ccc(Cl)cc2)o1,?,-1%,?
O=C(Cn1c2ccccc2c(=O)c2cc([N+](=O)[O-])ccc21)Nc1ccccc1Cl,8,-11%,.
O=C(Nc1cccc(F)c1)N1CC[C@@]2(CCCN(C(=O)c3cnccn3)C2)C1,.,-4%,2%
CN(C)/C=C/C(=O)c1cccc(Cl)c1,-1,25µM*,?
O=C(COc1ccc(Cl)cc1)N1CCN(S(=O)(=O)c2ccccc2)CC1,22,-1%,?
c1ccc2c(c1)OCC(c1csc3ncnc(N4CCCCC4)c13)O2 (stereo not drawn),188,-14%,-6%
COc1cc(C(=O)NCCC(=O)NC(C)C)cc(OC)c1OC,.,.,-4%
CCOC(=O)Cc1csc(/N=C/c2c(O)n(-c3ccc(C)c(C)c3)c(=O)c3ccccc23)n1,22,?,14%
NC(=S)Nc1ncc(C(F)(F)F)cc1Cl,.,.,-9%
O=S(=O)(Cc1ccccc1)/C1=C(\N2CCOCC2)CCCCCC1,10,-9%,13µM*
Cc1ccc(-n2cccn2)c(CN2CCC(CO)(CCc3ccccc3)CC2)c1,.,.,-3%
O=S(=O)(c1ccc(-c2ccccn2)s1)N1CCC2(CC1)OCCO2,.,.,0%
O=C(c1ccc2c(Cl)c3c(nc2c1)CCCC3)N1CCN(c2ccc(F)cc2)CC1,7,-13%,-7%
Cc1n[nH]c(C)c1SCC(=O)Nc1ccc(F)cc1,-100*,-11%,-5%
O=C(NCCCn1ccnc1)C1c2ccccc2Oc2ccccc21,33,-3%,10%
Cc1ccc(Cl)cc1NC(=O)CC(O)(C(F)(F)F)C(F)(F)F,15,-11%,0%
N#CC1(c2ccc(NC(=O)c3ccccc3)cc2)CCCC1,?,-24%,4.5µM*
CCOc1cccc(-c2cc(C(=O)N/N=C/c3cccc(OC)c3O)[nH]n2)c1,.,-12%,4%
O=C(CSCCSCC(=O)c1ccco1)c1ccco1,?,?,22µM*
O=C(CSc1cn(CC(=O)N2CCCCCC2)c2ccccc12)NCC1CCCO1 (stereo not drawn),.,.,-6%
O=C1N/C(=C/c2cccn2-c2ccccc2)C(=O)N1Cc1ccccc1F,46,-14%,?
O=C(OCC(=O)N1CCc2ccccc21)c1ccccc1,-6,-10%,2%
N#Cc1cc(S(=O)(=O)c2ccccc2)c(N)[nH]c1=O,-113*,?,?
SMILES,PNC assembly inh,HPGD block,ALDH1A1 block
COc1ccc(NC(=O)C(=O)NCCO)cc1Cl,90,-11%,16%
O=C(CSc1nnc(CNC(=O)c2cccs2)o1)NCC1CCCO1 (stereo not drawn),.,.,-1%
Oc1cc2c(cc1O)C1c3ccc(O)c(O)c3OCC1(O)C2 (stereo not drawn),.,1.1µM*,11µM*!
COc1ccccc1-c1cncnc1NCc1cccnc1,.,-9%,-1%
Cc1ccc(C(=O)NC(=S)Nc2ccccc2C(F)(F)F)cc1,?,.,13µM*
Cn1ccnc1SCC(=O)Nc1sccc1C#N,64,-15%,25µM*
Cc1noc(C)c1C(=O)Nc1sc(C)c(-c2ccccc2)c1C#N,?,-29%,10µM*
CCc1ccc(OC)c(-c2csc(N)n2)c1,.,.,-2%
Nc1nc2ccc([N+](=O)[O-])cc2s1,.,-14%,?
CC(=O)c1sc(NC(=O)c2c(F)cccc2F)nc1C,?,-11%,-20%
Cc1cc(NC(=O)CCC(=O)N(CC(=O)NCC2CCCO2)c2ccc3c(c2)OCCO3)no1 (stereo not drawn),-6,-4%,1%
COc1ccc(N=C2SC(CC(=O)Nc3ccccc3)C(=O)N2Cc2ccccn2)cc1 (stereo not drawn),.,.,2.2µM*
Cc1nc2nc(-c3cccnc3)[nH]n2c(=O)c1C,-20,-3%,18µM*
O=C(O)c1ccncc1.O=C(O)c1ccncc1.[Cl][Pt]([Cl])([Cl])[Cl],.,4µM*,2.2µM*
COC(=O)c1c(Cl)c2n3ccccc3c(C)c(-c3ccccc3)c-2c1C(=O)OC,5,-8%,13µM*
CC(NC(=O)C1CCCCC1)C(=O)NC1=NCCS1 (stereo not drawn),-112*,-14%,-9%

# Screens: PubChem BioAssay, National Center for Advancing Translational Sciences (NCATS)
